This is an account of results in PubChem BioAssay (EPA / NIEHS).

Some structures have more than one record in an assay (separate samples or runs), and their calls can disagree. Active and inactive are the calls of the source. Rule for the calls: active = hit-call score of the fitted dose curve at least 0.9, where 1 is the maximum; inactive = score below 0.9.

Test [1] in a line: APR_HepG2_MicrotubuleCSK_72hr: Apredica 72-hour HepG2 Assay for Microtubule CSK Stabilty (AID 2282919). Particulars: HepG2 microtubule cytoskeleton, high-content imaging, actives raise or lower the signal. The procedure, abridged: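 HepG2, 72 hr cmpd exposure, 0.39–200 uM (10 pts, duplicate), 0.5% DMSO. 3.7% formaldehyde fix, 0.5% Triton perm, anti-alpha-tubulin/Cy5 plus Hoechst. HCS fluorescence intensity; bidirectional fit vs DMSO baseline; taxol as positive control.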

Test [2] can be described thus: APR_HepG2_P-H2AX_24hr: Apredica 24-hour HepG2 Assay for H2AX Phosphorylation (AID 2282920). Particulars: high-content imaging, actives raise or lower the signal. An outline of the steps: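 HepG2, 24 hr, cpd 0.39–200 uM (10 conc, duplicate), DMSO 0.5% v/v final. Fix 3.7% formaldehyde, Triton X-100 permeabilize, anti-phospho-H2A.x 1:200 + Hoechst 2 ug/mL. Imaged, bidirectional fit vs DMSO.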

Test [3] can be described thus: APR_HepG2_StressKinase_72hr: Apredica 72-hour HepG2 Assay for Stress Kinase (AID 2282921). Particulars: HepG2 stress kinase (phospho-c-Jun) imaging, actives raise or lower the signal. The procedure, abridged:
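After a 72 h compound treatment spanning 0.39 to 200 uM, formaldehyde-fixed cells are labelled for phosphorylated c-Jun and nuclei, imaged by automated fluorescence microscopy, and activity is fitted in both directions relative to DMSO controls.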

Test [4] in a line: APR_HepG2_StressKinase_24hr: Apredica 24-hour HepG2 Assay for Stress Kinase (AID 2282922). To be noted: HepG2 stress kinase (phospho-c-Jun) imaging, actives raise or lower the signal. The procedure, abridged: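 Read-out: phospho-c-Jun immunofluorescence (Cy3 secondary) quantified by high-content imaging at 20x, nuclei defined by Hoechst 33342. Human HepG2 liver cells dosed 24 hr, 0.39–200 uM, DMSO 0.5% v/v; gain or loss of signal fitted relative to DMSO.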

The nature of test [5]: APR_HepG2_MitoMass_72hr: Apredica 72-hour HepG2 Assay for Mitochondrial Mass (AID 2282924).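 Note: MitoTracker Red CMXRos stain intensity per cell imaged as mitochondrial mass.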 Particulars: high-content imaging, actives raise or lower the signal. An outline of the steps:
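Read-out: MitoTracker Red fluorescence intensity from automated imaging (20x, six fields per well) in human HepG2 liver cells. Dosing ran 72 hr, 0.39–200 uM, 0.5% DMSO; bidirectional curve fitting versus DMSO baseline.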

Test [6] is described as follows: APR_HepG2_NuclearSize_72hr: Apredica 72-hour HepG2 Assay for Nuclear Size (AID 2282925). To be noted: high-content imaging, actives raise or lower the signal. The procedure, abridged:
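Read-out: nuclear diameter from Hoechst 33342 images (ArrayScan, 20x, six fields/well), via cell-cycle image analysis. HepG2 were dosed 0.39–200 uM for 72 hr in 0.5% DMSO. Bidirectional fit relative to DMSO.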

A short description of test [7]: ATG_CRE_CIS: Attagene CIS-FACTORIAL HepG2 Assay for human cAMP Responsive Element (CRE) binding protein 3 (AID 2282926). Particulars: HepG2 CRE cis-reporter, Attagene multiplexed mRNA; actives raise or lower the signal. The procedure, abridged:
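Assay format: transient reporter transfection of HepG2, 24 h treatment, total RNA isolation with DNase I step. Reporter abundance read by fluorescence after PCR and capillary separation; DMSO-normalised gain or loss fitting.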

Test [8] has as its target CCAAT/enhancer-binding protein beta (Homo sapiens) (UniProt P17676). Put plainly: ATG_C_EBP_CIS: Attagene CIS-FACTORIAL HepG2 Assay for human CCAAT/Enhancer Binding Protein (C/EBP) beta (AID 2282927). To be noted: HepG2 Attagene cis-factorial transcription factor reporter; actives raise or lower the signal. An outline of the steps: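 HepG2 transiently transfected with multiplexed reporter units under cis-regulatory promoters reporting endogenous C/EBPb activity. After 24 h exposure, reporter mRNA assayed by RT-PCR, fluorescent labelling, HpaI digestion and capillary electrophoresis; bidirectional fitting versus DMSO.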

The nature of test [9]: ATG_CMV_CIS: Attagene CIS-FACTORIAL HepG2 Assay for human CMV (Internal Marker) (AID 2282928).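 Note: endpoint acts as a background internal control marker rather than a target.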 To be noted: HepG2 CMV promoter reporter, transcription factor profiling; actives raise or lower the signal. The procedure, abridged:
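24 h chemical treatment, HepG2 with transient multi-reporter transfection; RNA → oligo(dT) RT → PCR → 6-FAM extension → HpaI digest → CE fluorescence. Bidirectional fit, DMSO negative control.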

Test [10] in a line: ATG_DR4_LXR_CIS: Attagene CIS-FACTORIAL HepG2 Assay for human Liver X Receptor (LXR), DR4 submotif (AID 2282929). Particulars: HepG2 Attagene DR4 cis-reporter, mRNA transcription; actives raise or lower the signal. An outline of the steps: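 DR4 cis-reporter in HepG2, 24 h exposure. Detection: RT-PCR, 6-FAM labelling, CE fragment analysis. Endpoint fitted bidirectionally, DMSO = baseline.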

A short description of test [11]: ATG_AP_1_CIS: Attagene CIS-FACTORIAL HepG2 Assay for human Activator Protein 1 (AP-1) (AID 2282931). Particulars: HepG2 Attagene cis-factorial AP-1 reporter mRNA; actives raise or lower the signal. An outline of the steps: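 Cis-regulated reporter units transiently expressed in HepG2 report endogenous transcription-factor activity. Signal: reporter mRNA at 24 h, via RT-PCR and fluorescent capillary electrophoresis. Endpoint derived by bidirectional fitting, DMSO as negative control.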

A short description of test [12]: ATG_AP_2_CIS: Attagene CIS-FACTORIAL HepG2 Assay for human Activator Protein 2 (AP-2) (AID 2282932). Particulars: HepG2 AP-2 cis-reporter, Attagene transcription factor profiling; actives raise or lower the signal. An outline of the steps: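 Liver-derived HepG2 line, cis-reporter system measuring endogenous factors; 24 h dosing; reporter mRNA detected by fluorescent RT-PCR and capillary electrophoresis.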

The nature of test [13]: ATG_BRE_CIS: Attagene CIS-FACTORIAL HepG2 Assay for human Bone Morphogenetic Protein (BMP) Response Element (BRE) (AID 2282933). To be noted: HepG2 BMP response element reporter, Attagene transcription factor profiling; actives raise or lower the signal. An outline of the steps: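 Transient MRTU transfection of human HepG2 liver cells; 24 h compound treatment; total RNA isolated, reverse-transcribed, PCR-amplified, 6-FAM labelled, HpaI-cut, capillary electrophoresis. DMSO = negative control/baseline, bidirectional fit.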

In test [14] the target is Retinoic acid receptor alpha (Homo sapiens) (UniProt P10276). Put plainly: ATG_DR5_RAR_CIS: Attagene CIS-FACTORIAL HepG2 Assay for human Retinoic Acid Receptor Alpha (RARE), DR5 submotif (AID 2282934).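 For AC50: reporter responds to endogenous RAR alpha beta and gamma in HepG2 not RARA alone.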 Particulars: HepG2 Attagene cis-factorial RARE DR5 reporter, mRNA; actives raise or lower the signal. The procedure, abridged:
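HepG2 cells transiently transfected with multiplexed reporter units; DR5 cis-element drives reporter through endogenous transcription factors. After 24 h dosing, reporter mRNA quantified by RT-PCR, fluorescent labeling, HpaI digestion and capillary electrophoresis; bidirectional fitting versus DMSO.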

The target of test [15] is Transcription factor E2F1 (Homo sapiens) (UniProt Q01094). Put plainly: ATG_E2F_CIS: Attagene CIS-FACTORIAL HepG2 Assay for human E2F Transcription Factor 1 (AID 2282935). Particulars: HepG2 Attagene cis-reporter, E2F reporter RNA transcripts; actives raise or lower the signal. The procedure, abridged:
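Liver-derived HepG2 cells expressing transfected promoter-driven reporter units received test chemical for 24 hours. Signal gains or losses were fitted bidirectionally against DMSO.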

Test [16] in a line: ATG_M_61_CIS: Attagene CIS-FACTORIAL HepG2 Assay for M61 Transcription Factor (Internal Marker) (AID 2282937). To be noted: HepG2 Attagene CIS-FACTORIAL M61 internal marker reporter; actives raise or lower the signal. An outline of the steps:
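Background-control endpoint: HepG2 cells with cis-regulated reporter constructs, 24 h exposure, reporter mRNA detected via fluorescent primer extension and capillary electrophoresis; values from bidirectional fitting with DMSO baseline.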

Test [17] in a line: ATG_EGR_CIS: Attagene CIS-FACTORIAL HepG2 Assay for human Early Growth Response 1 (EGR1) (AID 2282938). Particulars: HepG2 Attagene CIS-FACTORIAL EGR reporter mRNA; actives raise or lower the signal. The procedure, abridged:
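Endpoint derived by bidirectional fitting versus DMSO vehicle. Method: cis-promoter reporter units transfected into HepG2, 24 h dosing, RNA isolation, RT-PCR with 6-FAM primer extension and HpaI digestion, then capillary electrophoresis fluorescence detection.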

Test [18] can be described thus: APR_HepG2_p53Act_72hr: Apredica 72-hour HepG2 Assay for p53 Activation (AID 2282923).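 Note: average cellular p53 protein immunofluorescence intensity in HepG2 cells.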 Particulars: high-content imaging, actives raise or lower the signal. The procedure, abridged:
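Imaging-based endpoint: after 72 hr compound exposure (up to 200 uM, 0.5% DMSO), fixed and permeabilized monolayers were labelled with anti-p53 antibody and imaged; signal change in either direction was fitted relative to DMSO controls.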

In test [19] the target is Aryl hydrocarbon receptor (Homo sapiens) (UniProt P35869). Put plainly: ATG_Ahr_CIS: Attagene CIS-FACTORIAL HepG2 Assay for human Aryl Hydrocarbon Receptor (Ahr) (AID 2282930). To be noted: HepG2 AhR cis-factorial reporter transcription; actives raise or lower the signal. The procedure, abridged: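 HepG2 cells transiently transfected with cis-element-driven multiplexed reporter units; endogenous AhR activity read as reporter mRNA 24 h after dosing, via RT-PCR, 6-FAM labelling, HpaI digestion and capillary electrophoresis. Bidirectional fit relative to DMSO.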
Chain of Aryl hydrocarbon receptor (Homo sapiens) (P35869 whole entry, looked up): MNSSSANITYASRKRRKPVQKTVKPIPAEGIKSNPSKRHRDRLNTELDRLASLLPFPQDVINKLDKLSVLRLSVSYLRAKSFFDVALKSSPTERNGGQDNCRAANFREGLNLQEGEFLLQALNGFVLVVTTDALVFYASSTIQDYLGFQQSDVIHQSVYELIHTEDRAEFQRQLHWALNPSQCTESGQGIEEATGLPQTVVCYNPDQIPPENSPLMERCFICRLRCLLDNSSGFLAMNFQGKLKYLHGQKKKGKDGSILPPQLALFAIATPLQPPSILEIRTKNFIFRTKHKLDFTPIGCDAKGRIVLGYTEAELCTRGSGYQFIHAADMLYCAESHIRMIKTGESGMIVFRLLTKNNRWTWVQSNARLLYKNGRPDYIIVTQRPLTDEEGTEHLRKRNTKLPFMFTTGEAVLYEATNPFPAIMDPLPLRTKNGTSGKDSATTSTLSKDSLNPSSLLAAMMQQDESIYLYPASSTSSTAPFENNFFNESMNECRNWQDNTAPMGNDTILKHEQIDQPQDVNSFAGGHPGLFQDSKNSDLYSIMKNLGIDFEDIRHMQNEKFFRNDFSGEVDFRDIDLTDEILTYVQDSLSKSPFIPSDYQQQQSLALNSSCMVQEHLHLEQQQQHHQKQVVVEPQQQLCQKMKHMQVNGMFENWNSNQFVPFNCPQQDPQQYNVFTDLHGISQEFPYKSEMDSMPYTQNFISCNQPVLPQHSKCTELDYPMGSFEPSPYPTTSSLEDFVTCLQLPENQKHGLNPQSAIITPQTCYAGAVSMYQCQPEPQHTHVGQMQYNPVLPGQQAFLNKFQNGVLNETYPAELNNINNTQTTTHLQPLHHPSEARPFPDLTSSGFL

A short description of test [20]: ATG_E_Box_CIS: Attagene CIS-FACTORIAL HepG2 Assay for human Enhancer Box (E-box) (AID 2282936). To be noted: HepG2 E-box cis-reporter transcription, actives raise or lower the signal. The procedure, abridged:
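In this cell-based setup, HepG2 cells bearing transfected promoter-driven reporter units were exposed to chemicals for 24 h; reporter transcripts were amplified, 6-FAM-labelled, cut with HpaI and sized by capillary electrophoresis.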

Chain of Transcription factor E2F1 (Homo sapiens) (Q01094 whole entry, looked up): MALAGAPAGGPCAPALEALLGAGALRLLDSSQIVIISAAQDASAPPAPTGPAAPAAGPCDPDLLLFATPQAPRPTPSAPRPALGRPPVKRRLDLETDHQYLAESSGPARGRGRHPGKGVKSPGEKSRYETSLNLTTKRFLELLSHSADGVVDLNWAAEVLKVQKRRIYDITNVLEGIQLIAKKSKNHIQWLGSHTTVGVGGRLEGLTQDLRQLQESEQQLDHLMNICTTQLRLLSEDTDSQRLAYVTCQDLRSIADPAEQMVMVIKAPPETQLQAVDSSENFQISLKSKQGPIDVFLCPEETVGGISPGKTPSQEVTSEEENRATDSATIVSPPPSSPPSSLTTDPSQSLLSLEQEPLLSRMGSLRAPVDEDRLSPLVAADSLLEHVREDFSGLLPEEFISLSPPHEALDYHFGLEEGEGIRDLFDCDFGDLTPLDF
Chain of CCAAT/enhancer-binding protein beta (Homo sapiens) (P17676 whole entry, looked up): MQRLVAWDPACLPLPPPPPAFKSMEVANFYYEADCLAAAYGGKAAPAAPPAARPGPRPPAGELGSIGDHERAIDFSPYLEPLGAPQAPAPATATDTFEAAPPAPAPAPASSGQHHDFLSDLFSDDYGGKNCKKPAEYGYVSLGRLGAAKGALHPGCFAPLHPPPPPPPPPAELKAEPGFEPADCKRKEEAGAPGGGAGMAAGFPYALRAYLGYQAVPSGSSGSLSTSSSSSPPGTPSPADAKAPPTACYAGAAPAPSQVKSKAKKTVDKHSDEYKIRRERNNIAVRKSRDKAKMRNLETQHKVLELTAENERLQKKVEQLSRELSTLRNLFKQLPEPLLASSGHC
Chain of Retinoic acid receptor alpha (Homo sapiens) (P10276 whole entry, looked up): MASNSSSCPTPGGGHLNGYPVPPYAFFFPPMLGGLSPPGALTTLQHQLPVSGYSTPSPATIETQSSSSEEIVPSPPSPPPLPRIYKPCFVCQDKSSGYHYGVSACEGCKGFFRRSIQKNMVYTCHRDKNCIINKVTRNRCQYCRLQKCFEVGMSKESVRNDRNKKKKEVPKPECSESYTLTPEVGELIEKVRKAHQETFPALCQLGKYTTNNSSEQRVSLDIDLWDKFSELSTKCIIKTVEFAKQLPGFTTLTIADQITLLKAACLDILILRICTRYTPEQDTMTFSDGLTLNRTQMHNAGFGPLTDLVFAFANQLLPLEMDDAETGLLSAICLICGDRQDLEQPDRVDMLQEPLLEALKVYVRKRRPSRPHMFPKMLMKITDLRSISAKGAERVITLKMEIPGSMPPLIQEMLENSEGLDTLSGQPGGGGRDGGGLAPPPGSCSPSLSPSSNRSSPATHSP

As to `OCCN(CCO)CCO`, the molecule was called inactive in test [1], in test [2], in test [3], in [4], in test [5] and in [6]. For the same molecule, the result in test [7], in test [8], in test [9], in test [10], in [11] and in test [12] was inactive. The outcome in [13], in test [14], in [15], in test [16] and in test [17] was inactive.

As for `Oc1c(Cl)cc(Cl)cc1Cl`, the outcome in [2], in test [3], in test [4], in test [18], in test [5] and in test [8] was inactive. For the same molecule, the molecule was called inactive in test [9], in test [10], in test [12], in [13], in [15] and in [20]. In addition, the outcome in test [16] and in test [17] was inactive. Further, in test [19], the AC50 is 62.3 µM (active).

With `Cc1cc(Cl)ccc1O`, the call in [7], in [8], in [9], in test [10], in test [19] and in test [11] was inactive. Further, the result in test [12], in test [13], in test [14], in [15], in test [20] and in [16] was inactive. For the same molecule, in test [17], the molecule was called inactive.

Consider `CCOC(=O)CCN(SN(C)C(=O)Oc1cccc2c1OC(C)(C)C2)C(C)C`, for which the molecule was classed as inactive in test [7], in test [8], in test [9], in [19], in [12] and in test [14]. The outcome in [15], in test [20], in [16] and in test [17] was inactive. Besides, the AC50 was 100 µM (active) in test [10], 151 µM (active) in [11] and 163 µM (active) in [13].

Regarding `O=C(O)C1(c2ccc3c(c2)OC[C@H](Cc2ccc(-c4ccccc4)cc2)[C@H]3O)CCCC1`, the outcome in test [1], in test [6], in test [7], in test [8], in test [10] and in test [19] was inactive. Besides, the molecule was classed as inactive in [12], in test [13], in [14], in test [15], in [20] and in test [16]. Moreover, the outcome in test [17] was inactive. Also, the AC50 in test [2] is 108 µM (active); in [3], 116 µM (active); in [4], 111 µM (active); in test [5], 112 µM (active); in test [9], 6.98 µM (active); in test [11] it was 19.7 µM (active).

On to `Oc1cc(Cl)c(Cl)cc1Cl`, for which the molecule was called inactive in test [1], in test [4], in [5], in test [6], in [10] and in test [19]. The outcome in test [12], in [20] and in test [16] was inactive. The AC50 in test [2] is 38.9 µM (active); in [3], 51.8 µM (active); in [7], 39.7 µM (active); in test [8], 46.5 µM (active); in [9], 27.2 µM (active); in test [11], 25.9 µM (active). The AC50 in [13] is 26.8 µM (active); in test [17], 66.6 µM (active).

Turning to `[Cl][Sn]([c]1ccccc1)([c]1ccccc1)[c]1ccccc1`, the AC50 in test [7] is 0.367 µM (active); in [10], 0.67 µM (active); in test [19] it was 1.09 µM (active); in [12], 0.503 µM (active); in test [14] it was 0.227 µM (active); in test [20], 0.252 µM (active). Besides, the AC50 in test [17] is 0.257 µM (active). Also, the outcome in [8], in test [9], in [11], in test [13], in test [15] and in test [16] was inactive.

Take `COc1ccccc1N`: the call in [2], in test [3], in test [4], in [6], in test [7] and in [8] was inactive. The outcome in [9], in [10], in test [19], in test [11], in [12] and in test [13] was inactive. Moreover, the outcome in test [14], in test [15], in test [20], in test [16] and in [17] was inactive. Moreover, the concentration at half-maximal activity (AC50) in test [19] is 78.3 µM (active).

What is called AC50 is the midpoint of the concentration-response curve, whichever way the signal moves.
